Values joined by “and” are separate entries in the source; they are usually repeats but may differ in a detail not shown here. Equal values may be shown once. About 83,000 compounds went through this panel and 20% of them were active in at least one assay; those are over-represented in the sample as a whole.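 The endpoint reported here, percent growth, reads 100 for growth as untreated, 0 for no net growth and -100 for all cells dead.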 Active and inactive are the calls of the source. Rule for the calls: active = growth percent below 10; inactive = the rest.
Assays:
Experiment in all cases: NCI-60 one-dose screen, 48 h (100 = growth as untreated, 0 = no growth, -100 = all killed)
Conditions in all cases: 10 µM unless noted
[1] = test system: SR leukemia
[2] = test system: RPMI-8226 leukemia
[3] = test system: OVCAR-8 ovarian
[4] = test system: OVCAR-5 ovarian
[5] = test system: OVCAR-4 ovarian
[6] = test system: SK-OV-3 ovarian
[7] = test system: IGROV1 ovarian
[8] = test system: OVCAR-3 ovarian
[9] = test system: HS 578T breast
[10] = test system: NCI/ADR-RES ovarian
[11] = test system: T-47D breast
[12] = test system: BT-549 breast
[13] = test system: SW-620 colon
[14] = test system: MCF7 breast
[15] = test system: HCT-116 colon
[16] = test system: HCC-2998 colon
[17] = test system: KM12 colon
[18] = test system: MDA-MB-435 melanoma

Compound	growth [1]	growth [2]	growth [3]	growth [4]	growth [5]	growth [6]	growth [7]	growth [8]	growth [9]	growth [10]	growth [11]	growth [12]	growth [13]	growth [14]	growth [15]	growth [16]	growth [17]	growth [18]
COc1cc(-c2nc3occn3c2-c2ccnc(NCCCNS(=O)(=O)c3ccc(O)cc3)n2)ccc1F	74.2% (inactive)	97% (inactive)	98.4% (inactive)	138% (inactive)	129% (inactive)	82.4% (inactive)	97.8% (inactive)	117% (inactive)	93% (inactive)	104% (inactive)	84.8% (inactive)	116% (inactive)	115% (inactive)	92.1% (inactive)	86.1% (inactive)	112% (inactive)	99.8% (inactive)	–
COc1ccc(C2Nc3nc(SC)nc(N)c3N=C3c4ccccc4CCC32)cc1 (stereo unspecified)	66% (inactive)	67.5% (inactive)	70.5% (inactive)	107% (inactive)	53.9% (inactive)	97% (inactive)	55.2% (inactive)	65.2% (inactive)	97.1% (inactive)	56.2% (inactive)	80% (inactive)	105% (inactive)	76.1% (inactive)	62.9% (inactive)	51.5% (inactive)	103% (inactive)	85.9% (inactive)	–
O=C1C=C(Nc2ccccc2)c2ncccc2C1=O	-28.2% (active)	-40.7% (active)	-92.7% (active)	-90.3% (active)	-95.2% (active)	-91.1% (active)	-66.7% (active)	-74.6% (active)	-8.31% (active)	-24.8% (active)	-48.3% (active)	-94.4% (active)	–	-52.2% (active)	–	-89.1% (active)	-67.3% (active)	-95.3% (active)
O=Nc1ccc(NO)c2ccccc12	106% (inactive) and 43.8% (inactive)	92.2% (inactive) and 54.7% (inactive)	97.9% (inactive) and 87% (inactive)	109% (inactive) and 116% (inactive)	92.3% (inactive) and 35.8% (inactive)	94.2% (inactive) and 106% (inactive)	86.1% (inactive) and 61.5% (inactive)	98.7% (inactive) and 0.0919% (active)	85.4% (inactive) and 96.3% (inactive)	97.5% (inactive) and 14.5% (inactive)	96.9% (inactive) and 65.8% (inactive)	83.3% (inactive) and 87.8% (inactive)	86% (inactive) and 52.3% (inactive)	91.5% (inactive) and 64.5% (inactive)	95% (inactive) and 39.1% (inactive)	120% (inactive) and 108% (inactive)	–	–
Cc1ccc(-c2nc3nc(-c4ccc(Br)cc4)nc(N4CCCNCC4)c3o2)cc1	-32.2% (active)	-36.9% (active)	-45.6% (active)	-44.4% (active)	-94.2% (active)	110% (inactive)	-75.6% (active)	-95.1% (active)	-30.3% (active)	-64.8% (active)	-8.11% (active)	99.5% (inactive)	–	-75.8% (active)	-79.8% (active)	-80.7% (active)	-90.9% (active)	7.5% (active)
NS(=O)(=O)OCC1OC(n2cnc3cncnc32)C(O)C1O (stereo unspecified)	2.84% [0.1 µM] (active) and 3.32% [0.1 µM] (active)	25.1% [0.1 µM] (inactive)	1.63% [0.1 µM] (active) and 1.09% [0.1 µM] (active)	24.4% [0.1 µM] (inactive) and 6.91% [0.1 µM] (active)	14.6% [0.1 µM] (inactive) and 11.4% [0.1 µM] (inactive)	18.5% [0.1 µM] (inactive) and 21.6% [0.1 µM] (inactive)	18% [0.1 µM] (inactive) and 48.5% [0.1 µM] (inactive)	38.6% [0.1 µM] (inactive) and 28.1% [0.1 µM] (inactive)	55.8% [0.1 µM] (inactive)	-5.79% [0.1 µM] (active) and 4.02% [0.1 µM] (active)	7.17% [0.1 µM] (active) and 10.8% [0.1 µM] (inactive)	36% [0.1 µM] (inactive) and 32.4% [0.1 µM] (inactive)	–	5.2% [0.1 µM] (active) and 3.48% [0.1 µM] (active)	2.55% [0.1 µM] (active) and 6.83% [0.1 µM] (active)	30.7% [0.1 µM] (inactive) and 22.9% [0.1 µM] (inactive)	14% [0.1 µM] (inactive) and 10.4% [0.1 µM] (inactive)	1.21% [0.1 µM] (active) and 13.3% [0.1 µM] (inactive)
CCOc1nc(-c2ccccc2)cc2c(O)c(C(=O)N/N=C/c3ccc(N(C)C)cc3)[nH]c(=O)c12	101% (inactive)	102% (inactive)	115% (inactive)	115% (inactive)	148% (inactive)	197% (inactive)	15.7% (inactive)	111% (inactive)	94.1% (inactive)	105% (inactive)	218% (inactive)	125% (inactive)	–	92.9% (inactive)	112% (inactive)	-14.8% (active)	109% (inactive)	118% (inactive)
Cn1c(=O)c2c(nc(Nc3cc(=O)[nH]c(=O)[nH]3)n2Cc2ccccc2)n(C)c1=O	90.7% (inactive)	87.9% (inactive)	7.39% (active)	96.9% (inactive)	52.4% (inactive)	24.6% (inactive)	89.4% (inactive)	0.369% (active)	-16.6% (active)	99.7% (inactive)	18.9% (inactive)	98.2% (inactive)	19.3% (inactive)	95.5% (inactive)	94.2% (inactive)	107% (inactive)	5.18% (active)	–
Brc1ccc(/C=C(/C2=NCCN2)n2ccc3ccccc32)cc1	30.4% (inactive)	86.1% (inactive)	72.3% (inactive)	72.9% (inactive)	67.7% (inactive)	82% (inactive)	60.7% (inactive)	77.6% (inactive)	78.2% (inactive)	65.9% (inactive)	53.1% (inactive)	80.3% (inactive)	–	30.2% (inactive)	52.9% (inactive)	48.5% (inactive)	80.4% (inactive)	58.2% (inactive)
O=C(/C=C/c1ccc([N+](=O)[O-])cc1)c1ccccc1	7.6% (active)	41.6% (inactive)	98.3% (inactive)	106% (inactive)	98.1% (inactive)	92.5% (inactive)	87.3% (inactive)	99.6% (inactive)	93.2% (inactive)	103% (inactive)	60.2% (inactive)	93.6% (inactive)	–	20.2% (inactive)	17% (inactive)	102% (inactive)	57% (inactive)	89.3% (inactive)
O=C(/C=C/C12c3ccccc3C(c3ccccc31)C1C(=O)NC(=O)C12)c1ccncc1 (stereo unspecified)	1.11% (active)	-29.6% (active)	1.79% (active)	13.7% (inactive)	31.8% (inactive)	71.8% (inactive)	9.72% (active)	4.84% (active)	38% (inactive)	23.9% (inactive)	-4.38% (active)	15.7% (inactive)	–	3.34% (active)	-16.5% (active)	88.2% (inactive)	7.72% (active)	9.93% (active)
Cc1nc2sc(C(=O)Nc3cccc(Cl)c3C)c(N)c2cc1C(O)c1ccccc1 (stereo unspecified)	7.23% (active)	8.08% (active)	11.8% (inactive)	37.5% (inactive)	55.6% (inactive)	32.9% (inactive)	21.8% (inactive)	4.1% (active)	23.4% (inactive)	3.99% (active)	44.5% (inactive)	40.9% (inactive)	–	16.2% (inactive)	8.63% (active)	–	10.5% (inactive)	4.87% (active)
Clc1ccc(CNc2ccc3nc(CCC4CCCCC4)[nH]c3c2)cc1	26.2% (inactive)	-6.18% (active)	65.3% (inactive)	53% (inactive)	32.3% (inactive)	78.9% (inactive)	45.9% (inactive)	69.6% (inactive)	78.8% (inactive)	54.7% (inactive)	24.3% (inactive)	83.3% (inactive)	–	37.9% (inactive)	–	-57.6% (active)	50.7% (inactive)	66.4% (inactive)
CC/C=C\C/C=C\C[C@H](O)C/C=C1/C(=O)C=C[C@@H]1C/C=C\CCCC(=O)OC	0.0807% (active)	-8.73% (active)	7.41% (active)	11% (inactive)	28.2% (inactive)	24.2% (inactive)	-28.9% (active)	-40.1% (active)	32.6% (inactive)	12.1% (inactive)	4.23% (active)	-14.9% (active)	-46.3% (active)	2.32% (active)	-63.8% (active)	-83.9% (active)	-71.6% (active)	–
CCCCCCCCn1ccc2cc(NC(=O)CN3CCN(c4nc(C)cc(N5CCCCC5)n4)CC3)ccc21	53.3% (inactive)	59.9% (inactive)	90.2% (inactive)	103% (inactive)	82.7% (inactive)	98.8% (inactive)	73.9% (inactive)	94.4% (inactive)	91.5% (inactive)	85.8% (inactive)	79.6% (inactive)	83.4% (inactive)	87.6% (inactive)	70.8% (inactive)	76% (inactive)	117% (inactive)	86.4% (inactive)	–

Source: PubChem BioAssay (NCI)
